Bioassay records deposited in PubChem by National Center for Advancing Translational Sciences (NCATS).
USP2a inh: USP2a (human) protease inhibition. Potency, µM (top dose mostly 38.3 µM), for the others: at the top dose activity change, negative = inhibition, usual class: inhibitors. USP2 core, Ub-CHOP2 coupled fluorogenic reporter, 485/531. AID 463254. 330,000 tested, 0.01% active;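 also: potency is read from the fitted curve at half-maximal effect; plate controls were DMSO wells for no effect and full inhibition by NEM control for full effect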
Target sequence (O75604 whole entry, looked up): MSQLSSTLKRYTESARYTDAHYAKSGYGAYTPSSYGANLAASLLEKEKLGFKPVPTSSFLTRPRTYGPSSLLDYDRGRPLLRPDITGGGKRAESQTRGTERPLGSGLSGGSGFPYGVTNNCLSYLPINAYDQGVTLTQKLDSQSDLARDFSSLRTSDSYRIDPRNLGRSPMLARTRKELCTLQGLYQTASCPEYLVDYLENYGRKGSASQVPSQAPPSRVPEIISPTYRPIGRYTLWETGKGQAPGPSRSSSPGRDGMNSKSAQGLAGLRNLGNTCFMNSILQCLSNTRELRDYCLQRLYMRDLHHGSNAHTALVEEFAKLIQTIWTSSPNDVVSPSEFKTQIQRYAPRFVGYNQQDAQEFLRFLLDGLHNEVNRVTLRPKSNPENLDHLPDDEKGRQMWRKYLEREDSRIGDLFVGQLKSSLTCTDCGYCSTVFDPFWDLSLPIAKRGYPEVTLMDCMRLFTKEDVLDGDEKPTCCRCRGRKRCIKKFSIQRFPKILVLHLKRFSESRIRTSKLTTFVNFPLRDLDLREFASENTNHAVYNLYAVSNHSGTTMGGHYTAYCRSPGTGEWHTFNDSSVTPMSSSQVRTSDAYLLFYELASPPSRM
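USP2 core (10nM final) preincubated 30min RT with compound in 20mM Tris-HCl pH 8.0, 2mM CaCl2, 2mM beta-mercaptoethanol, 0.05% CHAPS; 25nM Ub-CHOP2 plus 25nM reporter substrate added, fluorescence (Ex485/Em531) read after 60min.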
S2 tox: reduces viability in counter-screen for ATXN expression inhibitors; S2 cells (HEK-293 line with an ATXN2-luciferase reporter) viability, CellTiter-Fluor protease fluorescence, 24 h; Potency, µM (top dose mostly 56.7 µM), usual class: cytotoxic; 400,000 tested, 0.49% active; AID 651635; also: potency is read from the fitted curve at half-maximal effect; nearly all actives have a fitted effect of over 40% in size
USP1 inh: inhibitors of human USP1/UAF1 deubiquitinase; recombinant USP1/UAF1, Ub-Rhodamine cleavage fluorescence; O94782; Potency, µM (titrated, usually from 57.1 µM), for inactives: at the top dose activity change, negative = inhibition, most hits filed as inhibitors; 390,000 tested, 0.23% active; also: potency is read from the fitted curve at half-maximal effect; % is scaled to controls: 0 for no effect and ±100 for the full control effect; nearly all actives have a fitted effect of over 60% in size
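In this screen, compounds sit with the deubiquitinase complex (1nM) for 15 min at room temperature before Ub-Rho is added at 150nM final. Fluorescence rise is then followed for 6 reads every 60 seconds.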
IL1B secr inh: inhibitors of inflammasome signaling (IL-1 beta secretion); THP-1 LPS/ATP IL-1B secretion, AlphaLISA, 16 h; stronger effect = lower value; activity change, % at 57.5 µM; 360,000 tested, 4.7% active; in the data active = activity change below about -50%; inconclusive = mostly about -30% to -49%; also: % is scaled to controls: 0 for no effect and ±100 for the full control effect
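Secreted IL-1B measured by AlphaLISA bead assay after 16 h compound exposure of THP-1 cells; compounds (final up to 57.5 uM) added 1 h before LPS (250 ng/mL) and ATP (1.25 mM) stimulation; lower signal means less secretion.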
ATXN2 expr inh: ATXN2 expression inhibition. Potency, µM (highest dose often 57 µM), inactives show at the highest dose activity change, negative = inhibition, most hits filed as inhibitors. 360,000 tested, 0.72% active. HEK-293 ATXN2-luciferase reporter, luminescence, 24 h; also: potency is read from the fitted curve at half-maximal effect; % is scaled to controls: 0 for no effect and ±100 for the full control effect; nearly all actives have a fitted effect of over 55% in size
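ATXN2-luciferase reporter cells (luciferase flanked by upstream and downstream ATXN2 gene portions) were treated 24 h at 37 °C with compounds at up to 57 uM. SteadyGlo luminescence gave expression; GF-AFC fluorescence gave viability.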
Numbers without * were called inactive. Only some compounds are listed: those with a hit (about 4.8% of all), similar ones and a draw of the others. Unless noted, calls follow the shape of the dose curve; as a rule, active = well fitted curve in the direction sought with a large enough effect; inconclusive = small, poorly fitted or top-dose-only effect, or another doubt; inactive = no such curve, though single readings can be large; an effect the other way counts as inactive or inconclusive.

COc1cccc(Cn2c(C3CC3)nc3ccc(NC(=O)c4ccco4)cc3c2=O)c1 was read as USP2a inh 3%.
For COCCCNCCCOc1ccc(Cl)cc1Br the results were USP2a inh -1%, USP1 inh -8% and IL1B secr inh -25.
Screening COCCn1c(SCC(=O)Nc2sccc2C(N)=O)nc2cc(Cl)ccc2c1=O returned USP2a inh -2%, S2 tox inconclusive, USP1 inh -11%, IL1B secr inh -54* and ATXN2 expr inh -22%.
`CCOC(=O)Cn1cc(/C=C/[N+](=O)[O-])c2ccccc21` gave USP2a inh 3%, USP1 inh -21% and IL1B secr inh -51*.
`Cc1cc(/C=N/n2cnnc2)c(C)n1-c1ccc(OCc2ccc(F)cc2)cc1` gave USP2a inh 2%, S2 tox inactive, USP1 inh -11%, IL1B secr inh -80* and ATXN2 expr inh inconclusive.
Screening COc1cc(/C=C2\C(=O)ON=C2c2ccccc2)cc(Cl)c1O returned USP2a inh 2%, S2 tox inconclusive, USP1 inh -14%, IL1B secr inh -15 and ATXN2 expr inh inconclusive.
For O=C(Nc1nc2cccc(-c3ccc(CN4CCS(=O)(=O)CC4)cc3)n2n1)C1CC1 the results were ATXN2 expr inh 292%.
CCCCNC(=S)N(CCN(C)C)Cc1cc2cc3c(cc2[nH]c1=O)OCCO3 was read as USP2a inh 1%, S2 tox inactive, USP1 inh -21%, IL1B secr inh -51* and ATXN2 expr inh inconclusive.
COCCn1c(C)cc(C(=O)CSc2nnc3ccccn23)c1C was read as USP2a inh 0%, S2 tox inactive, USP1 inh -15%, IL1B secr inh -8 and ATXN2 expr inh 7.1µM*.
NC(=O)c1cc2c3ccccc3ccn2c1-c1ccccc1 was read as USP2a inh 9%, S2 tox inconclusive, USP1 inh -25% and IL1B secr inh -91*.
`CCCCCCn1c(=O)n2n(c1=O)C[C@]1(OC(=O)NCC3CCCCC3)CN(S(=O)(=O)c3ccc(C)cc3)C[C@]1(O)C2` gave USP1 inh inconclusive, IL1B secr inh inconclusive and ATXN2 expr inh -34%.
C/C(=N/NC(=O)c1cccs1)c1ccc(NC(=O)COc2ccc(Cl)cc2Cl)cc1 was read as USP2a inh 1%, S2 tox 11µM*, USP1 inh -11%, IL1B secr inh -11 and ATXN2 expr inh 13µM*.
`CCCCC[C@@H](C)N1C[C@@H](COCc2ccccc2)Oc2cc(N3CC[C@H](O)C3)ccc2S1(=O)=O` gave S2 tox inconclusive, IL1B secr inh -3 and ATXN2 expr inh inconclusive.
CC(C)CSC1=NSC2=NC(=O)/C(=C\c3coc4ccccc4c3=O)C(=N)N12 was read as USP2a inh inconclusive, S2 tox inactive, USP1 inh 4.5µM*, IL1B secr inh 4 and ATXN2 expr inh 4%.
Screening CC(=O)Nc1cccc(N/C(N)=N/c2nc(C)cc(C)n2)c1 returned USP2a inh 0%, S2 tox inactive, USP1 inh -4%, IL1B secr inh 35 and ATXN2 expr inh -12%.
`CCOC(=O)[C@H]1[C@H]2COc3ccc(Br)cc3[C@@H]2N2C(=O)c3ccc(Cl)cc3NC(=O)[C@@]12C` gave USP2a inh 3%, S2 tox inactive, USP1 inh -27%, IL1B secr inh inconclusive and ATXN2 expr inh 1%.
For CC(=O)c1cccc(NC(=O)c2ccc3c(=O)n4c(nc3c2)CCCCC4)c1 the results were USP2a inh 0%, S2 tox inactive, USP1 inh -17%, IL1B secr inh 24 and ATXN2 expr inh 19%.
For CN(C)CCNc1ncnc2c1sc1nc(N3CCOCC3)c3c(c12)CC(C)(C)SC3 the results were USP2a inh -1%, S2 tox inconclusive, USP1 inh -11%, IL1B secr inh -80* and ATXN2 expr inh 20µM*.
For CN1CCN(c2ccc(NS(=O)(=O)c3ccc(Cl)cc3)cn2)CC1 the results were USP2a inh -3%, S2 tox inactive, USP1 inh -21%, IL1B secr inh -11 and ATXN2 expr inh -7%.
